Reference: PubChem BioAssay AID504848 (National Center for Advancing Translational Sciences (NCATS), 2011)
Values joined by “and” are separate entries in the source; they are usually repeats but may differ in a detail not shown here. Identical values can stand only once. The whole screen tested about 2,300 compounds, of which about 1,400 (61%) were called active. Roughly 29% stayed inconclusive and do not appear here. Calls come from the whole dose curve; as a rule, active = well fitted inhibition curve with a large enough effect; inconclusive = small, poorly fitted or top-dose-only effect, or effect the other way; inactive = no such curve, though single readings can be large or run the other way. So high a share suggests a set chosen from earlier hits. The list shows a part of the results.

Assay: Confirmation screen for delayed death inhibitors of the malarial parasite plastid, 96 hour incubation; note: nearly all actives have a fitted effect of over 60% in size
Conditions: P. falciparum luciferase growth in erythrocytes; series mostly up to 28.7 µM
In short: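 Two-generation (96 h, 37 C) exposure of P. falciparum carrying an integrated firefly luciferase reporter in erythrocytes, 0.1% parasitemia and 2% hematocrit final, Albumax-supplemented RPMI. Luminescence decrease measures growth inhibition.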
Potency is the fitted concentration of half-maximal effect.

Row | Compound | Potency
1 | COc1ccccc1-c1cc(C(=O)N/N=C/c2sccc2C)c2ccccc2n1 | 3.55 µM (active)
2 | O=C(COc1ccc(Cl)cc1)NCc1nnc2c3ccccc3c(-c3ccccc3)nn12 | 12.6 µM (active)
3 | Cc1c(C)n2c(SCC(=O)Nc3ccc4c(c3)OCCO4)nnc2[nH]c1=O | 1.58 µM (active)
4 | N#C/C(=C\c1coc2ccccc2c1=O)C(N)=S | 11.2 µM (active)
5 | COc1ccc(Cn2c(-c3ccc(Br)cc3)c[n+]3ccccc23)cc1 | 0.562 µM (active)
6 | O=C(c1ccc(S(=O)(=O)Cc2ccccc2Cl)c([N+](=O)[O-])c1)N1CCOCC1 | 3.98 µM (active)
7 | Cc1cccc(Cn2nc(C(C)(C)C)cc2C(=O)Nc2ccc(F)cc2)c1 | 3.55 µM (active)
8 | Cc1ccc(-n2c(-c3ccc(Cl)cc3)c[n+]3c2CCC3)cc1 | 0.0398 µM (active)
9 | CN(Cc1nc2ccccc2c(=O)[nH]1)C(=O)c1cccc(S(=O)(=O)N2CCc3ccccc32)c1 | 11.2 µM (active)
10 | COc1ccc(Cn2c(O)c(C=Nc3ccc(O)cc3)c3ccccc3c2=O)cc1 | 7.94 µM (active)
11 | O=C(c1cccc(Cl)c1)c1nn(-c2ccccc2)c(=O)cc1C(F)(F)F | 6.31 µM (active)
12 | CCOC(=O)c1c[nH]c2cc(OCC(C)C)c(OCC(C)C)cc2c1=O | 0.178 µM (active)
13 | COc1ccc(-c2cc(-c3ccccc3)nc(SCC(=O)Nc3nccs3)c2C#N)cc1 | 2 µM (active)
14 | CN(CCOc1ccccc1)C(=O)C1CCC(=O)N(CCN2CCOCC2)C1 (configuration not stated) | inactive
15 | COc1cccc(NC(=O)c2ccc(CN3CCN(c4ccccc4)CC3)cc2)c1 | 14.1 µM (active)
16 | CCOC(=O)c1c(S(=O)(=O)NCC(=O)N2CCN(c3ccccc3OC)CC2)c(C)n(C)c1C | 12.6 µM (active)
17 | O=C(O)c1cc2ccccc2c(N=Nc2cccnc2)c1O | 3.98 µM (active)
18 | CCN(CC)S(=O)(=O)c1ccc(N2CCOCC2)c(NC(=O)C2CSC3(C)CCC(=O)N23)c1 (configuration not stated) | 5.62 µM (active)
19 | Cc1ccn2c(NC3CCCC3)c(-c3ccccn3)nc2c1 | 3.16 µM (active)

Row | Compound | Potency
20 | CCn1c2ccccc2c2cc(/C=N/n3cn[nH]c3=S)ccc21 | 6.31 µM (active)
21 | NC(=S)Nn1c(-c2ccccc2)nc2ccccc2c1=O | inactive
22 | O=C(c1ccc(Cl)cc1)C(CN1CCCC1)c1ccccc1 (configuration not stated) | 7.08 µM (active)
23 | O=S(=O)(c1ccc(Cl)c(NC(=S)N/N=C/c2ccc(O)cc2)c1)N1CCOCC1 | 5.01 µM (active)
24 | O=C(/C=C/c1ccccc1Cl)c1ccccc(=O)c1O | 6.31 µM (active)
25 | CC(C)C(=O)NCCSc1c[nH]c2ccccc12 | 3.98 µM (active)
26 | Cc1cc(C)n(Cc2ccc(C(=O)N/N=C/c3ccc(-c4ccc([N+](=O)[O-])cc4)o3)o2)n1 | 5.01 µM (active)
27 | CCOC(=O)c1c(NC(=O)c2c(-c3ccccc3)noc2C)sc(C)c1-c1ccccc1 | 5.01 µM (active)
28 | CC(=O)NC1=C(Nc2ccc(N(C)C)cc2)C(=O)c2ccccc2C1=O | 6.31 µM (active)
29 | Clc1cccc(CN2CCc3c([nH]c4ccccc34)C2)c1 | 12.6 µM (active)
30 | C=CCN(c1ccccc1)S(=O)(=O)c1cccc(C(=O)N2CC(C)CC(C)C2)c1 (configuration not stated) | 12.6 µM (active)
31 | CCCSc1nc2c(cnn2-c2ccccc2)c(=O)[nH]1 | inactive
32 | C[C@H]1CN=C2N(CCNC(=O)CCC3CCCCC3)[C@H](Cc3ccc(O)cc3)CN21 | 6.31 µM (active)
33 | COc1ccc(N2C(=O)C3C(C2=O)C(C(=O)c2ccc(Cl)cc2)N2CCCC32)cc1 (configuration not stated) | inactive
34 | CCN(CC)CCn1c2c(c(SCC(=O)Nc3nc4ccccc4s3)nc1=O)CCCC2 | 2 µM (active)
35 | Brc1cccc(OCCCCN2CCCCC2)c1 | 12.6 µM (active)
36 | Cc1ccc(C(=O)Nc2ccccc2SCC2CSc3nc4ccccc4c(=O)n32)cc1 (configuration not stated) | 10 µM (active)
37 | N#CC(C#N)=C1C=CC=CN1/C(=C\c1ccco1)C(=O)c1ccc(Cl)cc1 | 15.8 µM (active)
38 | O=C(C#Cc1ccccc1)Nc1ccccc1F | 12.6 µM (active)

Row | Compound | Potency
39 | COc1ccc(-c2nnc3ccc(SCC(=O)Nc4nc5ccc(C)cc5s4)nn23)cc1OC | 0.158 µM (active)
40 | Cc1ccc(-c2csc(SCC(=O)c3c(N)n(C4CC4)c(=O)[nH]c3=O)n2)cc1 | inactive
41 | CSc1ccc(/C=C/C(=O)c2ccc(NC(=O)C(C)C)cc2)cc1 | inactive
42 | Cc1ccc(CS(=O)(=O)Cc2ccc(C(=O)NC3CCCC3)o2)cc1 | 10 µM (active)
43 | CCCCN(CCCC)CCC(O)c1cc2c(Cl)cc(Cl)cc2c2cc(C(F)(F)F)ccc12 (configuration not stated) | 39.8 nM (active) and 20 nM (active)
44 | Cc1cccc(C2Nc3ccccc3C(=O)N2c2ccccc2)n1 (configuration not stated) | inactive
45 | CCOC(=O)c1c(C)c(-c2ccccc2)n(CC(=O)NCCCN(CC)CC)c1C | 11.2 µM (active)
46 | Cc1cc(=O)nc2c3ccccc3n(CC(=O)NCCC3=CCCCC3)n12 | 8.91 µM (active)
47 | CS(=O)(=O)N1CCN(c2ccc(NC(=O)c3ccc([N+](=O)[O-])o3)cc2)CC1 | 7.08 µM (active)
48 | O=C1CS/C(=N/N=C\c2ccn[nH]2)N1 | 10 µM (active)
49 | CCC(C)NC(=O)c1cc(Cl)c(NC(=O)C2=C(C)OCCS2)cc1OC (configuration not stated) | 10 µM (active)
50 | COc1ccccc1OCC(=O)Nc1cc(Cl)ccc1Oc1ccccc1 | inactive
51 | O=C(CSc1nnc2ccc(-c3cccnc3)nn12)Nc1cccc(F)c1 | 8.91 µM (active)
52 | COCCN(C(=O)c1ccccc1F)c1nnc(-c2ccc(OC)cc2)s1 | 7.08 µM (active)
53 | CCn1cc(C(=O)O)c(=O)c2cc(F)c(N/N=C/c3ccccc3)cc21 | 10 µM (active)
54 | Clc1ccc2nnnc(-c3ccccc3)c2c1 | 3.55 µM (active)
55 | O=C(O)CCCCCNc1nc(-c2ccccc2)nc2ccccc12 | 10 µM (active)
56 | CCOc1ccccc1CNC(=O)CN1C(=O)CSc2ccc(S(=O)(=O)N3CCOCC3)cc21 | 8.91 µM (active)
57 | CCCCNC(=O)c1onc(CSc2cc(C)ccc2C)c1C(=O)O | inactive
